HT1080NT lethal – qHTS for induction of synthetic lethality in tumor cells producing 2HG: qHTS for the HT-1080-NT fibrosarcoma cell line; 1.6% of 360,000 active; Potency, µM (series often up to 46.1 µM), without a hit: at the highest dose activity, negative = less viability, most hits filed as cytotoxic; HT-1080-NT fibrosarcoma viability, CellTiter-Glo ATP luminescence, 48 h; AID 686970, 2013;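 note: NT is the 2HG producing partner of a matched IDH1 knockdown line; 0% = DMSO-treated cells and -100% = media-only wells without cells; nearly all actives have a fitted effect of over 55% in size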
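Compounds were tested in concentration-response format on HT-1080-NT cells for 48 hours at 37 degrees C. Cell viability came from CellTiter-Glo luminescence; curves were classified by r2, response magnitude and activity.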
KB-V1 cytotox – qHTS assay for MDR1-selective chemotherapeutics: Primary screen using the drug-selected MDR subline cells KB-V1; KB-V1 MDR cells viability, CellTiter-Glo, 72 h; Potency, µM (doses to about 46.1 µM), usual class: cytotoxic; 3.4% of 400,000 active; AID 1347076, 2019; note: % is set by controls: 0 for no effect and ±100 for the full control effect; nearly all actives have a fitted effect of over 60% in size
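Readout: CellTiter-Glo luminescence, 10 min after addition. Cells: KB-V1 MDR subline, 72 h at 37 degrees C with compound. Analysis: corrected, normalized data fitted to concentration-effect curves.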
HT1080 IDH1KD tx – qHTS for induction of synthetic lethality in tumor cells producing 2HG: qHTS for the HT-1080-IDH1KD cell line; HT-1080 IDH1 knockdown viability, ATP luminescence, 48 h; Potency, µM (series often up to 46.1 µM), for inactives: top-dose activity, negative = toxicity, hits mostly cytotoxic; 2% of 360,000 active; AID 686971, 2013;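 note: 0% = DMSO wells and -100% = cell-free medium wells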
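Luminescent ATP read-out (CellTiter-Glo, 10 min at room temperature) after 48 h compound exposure at 37 °C gave viability of IDH1-knockdown HT-1080 cells. Activity was normalised to DMSO and cell-free wells, then fitted as concentration-response curves.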
KB-3-1 cytotox – qHTS assay for MDR1-selective chemotherapeutics: Primary screen using the parental adenocarcinoma cell KB-3-1 | KB-3-1 viability, CellTiter-Glo ATP luminescence, 72 h | Potency, µM (top dose mostly 46.1 µM), most hits filed as cytotoxic | 1.4% of 400,000 active | AID 1347075, 2019; note: % is set by controls: 0 for no effect and ±100 for the full control effect; nearly all actives have a fitted effect of over 60% in size
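Parental KB-3-1 adenocarcinoma cells in phenol-red-free DMEM with 10% FBS were pin-treated with compounds at several concentrations, incubated 72 h at 37 °C, and viability read by CellTiter-Glo luminescence; concentration-effect curves were fitted after normalization.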
SW480 rereplic – A quantitative high throughput screen for small molecules that induce DNA re-replication in SW480 colon adenocarcinoma cells; SW480 DNA re-replication, Hoechst DNA content imaging, 48 h; Potency, µM (doses to about 46.1 µM), without a hit: at the highest dose re-replication activation, hits mostly activators; 1.8% of 340,000 active; AID 624297, 2012; note: % of control where 0% means no effect; nearly all actives have a fitted effect of over 55% in size
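Image-based DNA-content assay: after two days of treatment, nuclei were labelled with the DNA dye Hoechst and imaged, and hits were compounds raising the count of nuclei showing high fluorescence intensity.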
MCF10A rerep – A quantitative high throughput screen for small molecules that induce DNA re-replication in MCF 10a normal breast cells; AID 624296, 2012; 2.9% of 350,000 active; MCF 10A DNA re-replication, Hoechst nuclear intensity, 48 h; Potency, µM (doses to about 46.1 µM), for the others: at the highest dose activity, positive = re-replication, hits mostly activators; note: % of control where 0% means no effect; nearly all actives have a fitted effect of over 50% in size
* hit, by the source's call; i = inactive; ? = inconclusive; nt = no result shown; [ ] = dose if it differs, or a comment. In the library only some 7.9% were active in any assay of this set; here they are far more common. Calls come from the whole dose curve; as a rule, active = well fitted curve in the direction sought with a large enough effect; inconclusive = small, poorly fitted or top-dose-only effect, or another doubt; inactive = no such curve, though single readings can be large; an effect the other way counts as inactive or inconclusive. Potency is the fitted concentration of half-maximal effect.

SMILES	HT1080NT lethal	KB-V1 cytotox	HT1080 IDH1KD tx	KB-3-1 cytotox	SW480 rereplic	MCF10A rerep
CCOc1ccccc1C(=O)NC1CCN(Cc2nnnn2C2CCCC2)CC1	-2%	9.2µM*	-1%	i	-1%	21%
CC#CC#Cc1cccc(=O)o1	?	?	21µM*	i	24%	18µM*
O=C(/C(=N/N=C/c1ccc(O)c(O)c1O)c1ccccc1)c1ccccc1	-16%	?	?	?	?	?
O=C(O)c1cc(-c2ccccc2)nn1Cc1ccccc1	nt	i	nt	i	nt	nt
COc1c(Cl)cc(C(=O)Nc2ccccc2-c2ccccc2)cc1Cl	0%	15µM*	8%	21µM*	7%	?
COc1cccc(C(=O)Nc2cccc(C(=O)NCC(C)C)c2)c1	-4%	18µM*	0%	i	-4%	-7%
CCc1ccc(NC(=O)c2cc3c(=O)n(Cc4cccs4)ccc3nc2C)cc1	nt	i	nt	?	nt	nt
O=C(Cn1c(=O)n(-c2ccc(F)cc2)c(=O)c2sccc21)c1ccccc1	-4%	21µM*	1%	i	-104%	-4%
Cc1ccc(C(=O)NC(=S)Nc2ccccc2N2CCCC2)cc1[N+](=O)[O-]	-18%	i	-25%	i	0%	2.6µM*
O=C(NCC(c1cccnc1)N1CCc2ccccc21)c1cccc(Br)c1 (centres undefined)	nt	i	nt	i	nt	nt
COc1ccc(NC(=O)CCc2ccccc2)cc1S(=O)(=O)N1CCCCC1	-2%	5.2µM*	0%	?	-2%	5%
CC(C)(C)c1ccc(C(=O)NCCC(=O)Nc2ccc3c(c2)OCCO3)cc1	5%	?	4%	i	5%	8%
O=C(O)C1C(c2ccccc2)=C1c1ccc(Br)cc1 (centres undefined)	0%	i	2%	i	nt	nt
Cc1ccc(S(=O)(=O)N2CCC(C(=O)Nc3ccccc3N3CCCCC3)CC2)cc1	-7%	i	7%	i	17%	-1%
CCOc1cc(/C=N/Nc2nnc(C)n2N)ccc1O	?	i	23µM*	i	7%	?
CN(CC(=O)Nc1ccccc1Br)C(=O)c1ccccc1OCc1ccc(Cl)cc1	-2%	5.8µM*	-9%	?	6%	20%
O=C(Cn1c(=O)n(Cc2ccc(C(=O)NCc3ccccc3Cl)cc2)c(=O)c2ccccc21)Nc1ccc(F)c(Cl)c1	nt	i	nt	i	nt	nt
Cc1cccc(NC(=O)c2cccc(S(=O)(=O)N(C)c3ccccc3)c2)n1	-13%	7.3µM*	-2%	i	4%	24%
O=C(N/N=C/c1sc(N2CCOCC2)nc1-c1ccccc1)c1ccc(O)cc1	-19%	i	-26%	i	1%	?
c1ccc(-c2cc3nc(NCc4cccs4)nc(NCc4ccc5occc5c4)c3s2)cc1	16µM*	?	18µM*	?	nt	nt
Cc1cccc(N2CCN(C(=O)c3ccc4c(c3)N(Cc3ccccc3F)C(=O)c3ccccc3S4=O)CC2C)c1 (centres undefined)	nt	i	nt	?	nt	nt
O=c1c2ccccc2sn1-c1nccs1	?	i	?	i	?	16µM*
Cc1c(NC(=O)Nc2cccc(Cl)c2Cl)c(=O)n(-c2ccccc2)n1C	5%	?	10%	i	-7%	0%
CCOC(=O)Nc1ccc2c(c1)N(C(=O)CCN(C)C)c1ccccc1S2	6%	?	6%	i	13%	?
COc1ccc(C(=O)/C=C/C(=O)N(Cc2ccccc2)C(C(=O)NC2CCCCC2)c2ccncc2)c(O)c1 (centres undefined)	-4%	0.92µM*	-8%	i	19%	1%
SMILES	HT1080NT lethal	KB-V1 cytotox	HT1080 IDH1KD tx	KB-3-1 cytotox	SW480 rereplic	MCF10A rerep
COc1ccc(NC(=S)Nc2ccc(OCc3ccccc3)cc2)c(OC)c1	-14%	16µM*	-11%	?	12%	9%
Cn1c(=O)[nH]c(=O)c2c1nc(N1CCCC1)n2CCCSc1nnnn1-c1ccccc1	-2%	6.5µM*	0%	i	9%	?
c1cnc(N2CCN(c3nc4ccccc4n4cnnc34)CC2)nc1	2%	7.3µM*	5%	?	-10%	-3%
NC(=O)C1CCN(Cc2nc3ccccc3c(=O)[nH]2)CC1	5%	i	6%	i	-2%	425%[0.0737 µM]
COC(=O)c1ccc(/C=N/Nc2nc(-c3ccc(C)cc3)cs2)cc1	22%	i	10%	i	2%	?
CCOc1ccc(NS(=O)(=O)c2ccc(C(=O)NCC(c3ccc(OC)cc3)N3CCCC3)cc2)cc1 (centres undefined)	-4%	i	1%	i	25%	14%
O=C(NCc1ccccn1)c1cc(-c2ccccc2Cl)nc2ccccc12	5%	18µM*	9%	i	-33%	1%
N#Cc1cc(N2CCCCC2)c([N+](=O)[O-])cc1C#N	1%	i	1%	i	11%	?
CCN1C(=O)c2cccc3c(S(=O)(=O)Nc4ccccc4OC)ccc1c23	-1%	16µM*	-11%	?	1%	?
O=C(Nc1ccc(-c2nc3ccccc3[nH]2)cc1)c1ccccc1NS(=O)(=O)c1ccc(F)cc1	-4%	i	-3%	i	?	18µM*
N#Cc1cccc(OC(=O)C2CCN(C(=O)c3ccc(F)cc3)CC2)c1	3%	i	2%	i	nt	nt
COc1ccc(OCC(=O)Nc2ccccc2O)cc1	-15%	16µM*	-10%	i	12%	0%
O=C(NC(NC(=S)Nc1c(Cl)cccc1Cl)C(Cl)(Cl)Cl)c1cccc([N+](=O)[O-])c1 (centres undefined)	?	?	?	?	?	6.5µM*
O=C(O)c1ccccc1NC(=O)C(c1ccccc1)c1ccccc1	0%	i	-9%	i	20%	2%
O=c1[nH]c(C2CCN(S(=O)(=O)/C=C/c3ccccc3)CC2)nc2c1nnn2Cc1ccccc1	-22%	i	-23%	i	9%	-5%

High-throughput results from PubChem.
